EPAC2 ag = activates human EPAC2 exchange factor. Potency, µM (titrated, usually from 154 µM), without a hit: at the highest dose activation, usual class: activators. AID 720711. 360,000 compounds, 0.079% hits. EPAC2 activation, biochemical qHTS; response scale: 100% = 6.5 mM cAMP response. Q8WZA2; also: nearly all actives have a fitted effect of over 50% in size
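Each well held 100 nM EPAC2, 250 nM RAP1B-BODIPY-GDP and 50 uM GDP. Fluorescence, read at 5-min intervals to 30 min, was referenced to a 6.5 mM cAMP positive control.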
EPAC1 agonist = EPAC1 (human) agonism; O95398; EPAC1 agonist qHTS, biochemical assay; response scale: 100% = response to 6.5 mM cAMP; Potency, µM (doses to about 154 µM), for the others: at the top dose activation, usual class: activators; 360,000 compounds, 0.073% hits; also: nearly all actives have a fitted effect of over 60% in size
Target sequence (O95398 whole entry, looked up): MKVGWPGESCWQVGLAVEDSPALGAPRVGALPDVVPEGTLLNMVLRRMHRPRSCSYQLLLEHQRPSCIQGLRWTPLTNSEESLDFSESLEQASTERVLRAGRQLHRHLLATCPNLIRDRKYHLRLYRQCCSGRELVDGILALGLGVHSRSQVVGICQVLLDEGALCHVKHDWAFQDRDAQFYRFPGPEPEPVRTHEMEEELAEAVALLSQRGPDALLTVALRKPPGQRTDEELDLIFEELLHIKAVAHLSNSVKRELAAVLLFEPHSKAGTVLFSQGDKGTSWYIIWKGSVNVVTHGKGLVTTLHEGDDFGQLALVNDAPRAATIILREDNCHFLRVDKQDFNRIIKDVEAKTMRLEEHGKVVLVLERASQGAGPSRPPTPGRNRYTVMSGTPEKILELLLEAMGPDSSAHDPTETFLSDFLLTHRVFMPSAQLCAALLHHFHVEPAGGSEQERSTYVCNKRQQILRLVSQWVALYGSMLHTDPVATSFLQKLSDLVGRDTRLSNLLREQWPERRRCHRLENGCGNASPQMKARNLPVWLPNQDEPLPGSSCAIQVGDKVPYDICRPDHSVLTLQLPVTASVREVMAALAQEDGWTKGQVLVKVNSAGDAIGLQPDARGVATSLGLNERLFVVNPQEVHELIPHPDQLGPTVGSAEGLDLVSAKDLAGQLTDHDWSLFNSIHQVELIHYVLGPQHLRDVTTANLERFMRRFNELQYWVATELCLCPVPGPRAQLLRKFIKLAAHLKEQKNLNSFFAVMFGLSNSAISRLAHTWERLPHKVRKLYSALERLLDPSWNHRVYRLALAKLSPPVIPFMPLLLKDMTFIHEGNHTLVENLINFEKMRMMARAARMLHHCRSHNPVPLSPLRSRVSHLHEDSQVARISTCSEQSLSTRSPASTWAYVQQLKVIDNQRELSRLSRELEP
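Nucleotide exchange by EPAC1 (100 nM) on Rap1B–BODIPY-GDP (250 nM) in the presence of 50 uM GDP is tracked fluorescently at 480/540 nm over 30 min. Signals are normalized to a 6.5 mM cAMP control.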
EPAC2 antagonist = antagonists of human EPAC2. Q8WZA2. EPAC2 GEF exchange of Rap1B-BODIPY-GDP, fluorescence. Potency, µM (titrated, usually from 114 µM), without a hit: at the top dose activity, negative = inhibition, usual class: inhibitors. 360,000 compounds, 0.18% hits; also: % is scaled to controls: 0 for no effect and ±100 for the full control effect; nearly all actives have a fitted effect of over 45% in size
EPAC1 antagonist = antagonists of human EPAC1. O95398. EPAC1 GEF assay, Rap1b-BODIPY-GDP exchange fluorescence. Potency, µM (doses to about 115 µM), without a hit: top-dose activity change, negative = inhibition, most hits filed as inhibitors. 360,000 compounds, 0.14% hits;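 also: plate controls were vehicle for no effect and positive control for full effect; nearly all actives have a fitted effect of over 50% in size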
BRCA1 expr up = BRCA1 expression activation. MCF7-BRCA1-FFLuc reporter, luminescence, 48 h; response scale: scaled: vehicle 0%, 10 µM genistein 100%. Potency, µM (top dose mostly 46.1 µM), without a hit: top-dose activation, actives largely listed as activators. AID 624202. 380,000 compounds, 1.1% hits; also: nearly all actives have a fitted effect of over 80% in size
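Using MCF7 cells harboring a BRCA1 firefly luciferase reporter, plated 2 h before compound pinning, the screen measured luminescence after 48 h incubation. Responses were normalized to DMSO and 10 microM genistein, then fitted for concentration-effect.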
RGS4 inh = human RGS4 inhibition; Transcreener GDP fluorescence polarization, RGS4-accelerated GTP hydrolysis; P49798; 390,000 compounds, 0.039% hits; Potency, µM (series often up to 114 µM), without a hit: at the top dose activity change, negative = inhibition, hits mostly inhibitors; AID 504845; also: % is scaled to controls: 0 for no effect and ±100 for the full control effect; nearly all actives have a fitted effect of over 75% in size
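MLSMR compounds (23 nl, pin-transferred) preincubated 10 min at room temperature with a 500nM (2x) first reagent, then RGS4 at 900nM (2x) plus Transcreener GDP mix added; fluorescence polarization (620/688 nm) read before and after 90 min at 30 °C.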
Active calls of the source: *; ? = inconclusive; / = no result shown; [ ] = dose if it differs, or a comment. Hits are enriched below; roughly 1.3% of the tested compounds scored in any of these assays. Calls follow the shape of the dose curve; as a rule, active = well fitted curve in the direction sought with a large enough effect; inconclusive = small, poorly fitted or top-dose-only effect, or another doubt; inactive = no such curve, though single readings can be large; an effect the other way counts as inactive or inconclusive. Potency is read from the fitted curve at half-maximal effect.

SMILES	EPAC2 ag	EPAC1 agonist	EPAC2 antagonist	EPAC1 antagonist	BRCA1 expr up	RGS4 inh
N#Cc1ccc(CSc2ccccn2)c(Cl)c1	4.2%	11.0%	?	-10.0%	51.8%	20.5%
CCCn1nc(-c2ccccc2)c2nc3ccccc3nc21	-218.0%	17.0%	206.1%	3.9%	0.0%	9.0%
CC1(c2nnc(-c3cccc(Cl)c3)o2)CC(c2ccc(Cl)cc2)=NO1 (configuration not stated)	7.8%	3.0%	0.5%	-3.5%	-0.5%	-2.8%
O=C(N/N=C/c1ccc(Br)cc1)c1ccc(Br)o1	-1.4%	6.2%	-7.9%	-8.4%	7.94µM*	-41.8%
Cc1ccc(/C=N/Nc2ccccn2)s1	2.8%	6.3%	-4.3%	2.4%	11.2µM*	0.5%
CCN(CC(=O)Nc1ccccc1C(F)(F)F)C(=O)CCOc1ccccc1C	10.5%	44.7µM*	1.0%	-15.0%	-25.1%	-7.6%
COc1ccccc1NC(=O)CSc1nc(=O)n(CCN(C)C)c2c1CCCC2	-8.1%	-3.6%	-1.3%	8.1%	-26.3%	-11.5%
CCC(=O)Nc1ccc(NC(=O)c2cccc(OC)c2)nc1	4.2%	3.0%	-0.7%	9.0%	11.2µM*	13.3%
Cc1ccnc(NC(=O)c2ccc(Cl)c(S(=O)(=O)N3CCCC3)c2)c1	7.2%	-3.2%	-3.3%	2.9%	7.08µM*	-12.9%
CSc1ccc(-c2ccc3c(c2)c(Sc2ccccc2)c(-c2ccccc2)n3C)cc1	13.4%	-4.7%	4.0%	-13.6%	9.6%	/
CC(=Nc1ccc(Br)cc1)c1sc2ccccc2c1O	20.7%	-2.5%	1.0%	-3.3%	3.98µM*	4.1%
Cn1c(C(=O)NCc2cccc(F)c2)cc2cc(S(=O)(=O)N3CCCCC3)ccc21	/	/	/	/	/	11.7%
CCN1C(=O)/C(=C\N2CCCc3ccccc32)SC1=S	13.1%	7.2%	7.3%	-0.7%	-9.6%	-12.1%
COc1ccc(OCCCSc2ncccn2)cc1	-10.1%	-4.0%	-1.8%	-3.3%	12.6µM*	-37.5%
CC(=O)Nc1ccc(OCc2ccc3c(c2)OCO3)cc1	0.4%	-3.0%	-9.5%	-1.9%	2.51µM*	0.3%
COc1ccc2nc3ccccc3nc2c1NC(=O)c1ccc(Cl)cc1Cl	100µM*	?	193.5%	20.9%	8.0%	-8.4%
O=C(Nc1ccc(C(=O)N2CCOCC2)cc1)Nc1cccc(Cl)c1	-14.1%	-10.1%	2.1%	-8.6%	11.2µM*	-16.6%
c1c2c(cc3sc(N4CCOCC4)nc13)OCO2	3.0%	2.1%	-6.6%	-6.4%	12.6%	?
O=C(CSc1nnc2ccccn12)Nc1ncc(Cl)cc1Cl	3.7%	-1.1%	8.3%	9.2%	10µM*	-8.4%
Cc1cc(C)cc(NC(=S)Nc2ccc(Cl)c(Cl)c2)c1	14.1%	4.9%	-10.1%	-22.9%	-61.1%	-24.1%
Nc1ccc(NC(=O)NC2CCCCC2)cc1	3.9%	0.4%	12.1%	-3.6%	52.2%	-7.0%
CN(CCO)c1ccc(C=NNc2ccc([N+](=O)[O-])cc2S(=O)(=O)Nc2ccccc2C(=O)O)cc1	1.5%	-6.3%	?	50.1µM*	15.3%	?
Cc1ccc(N2C(=O)c3ccccc3NC2c2ccccc2O)cc1 (configuration not stated)	0.9%	-8.3%	8.4%	6.4%	1.58µM*	-2.2%
O=C(CSc1nc2ccccc2o1)NCc1ccc2c(c1)OCO2	4.8%	-8.8%	22.4µM*	11.8%	108.9%	-9.6%
CCC(=O)c1ccc(OCC(O)Cn2nnc3ccccc32)cc1 (configuration not stated)	17.7%	13.2%	-9.1%	?	10µM*	5.7%
SMILES	EPAC2 ag	EPAC1 agonist	EPAC2 antagonist	EPAC1 antagonist	BRCA1 expr up	RGS4 inh
CN(C)c1ccc(/C=C(/C(=O)c2ccc(Cl)cc2Cl)n2cncn2)cc1	44.7µM*	100µM*	-24.2%	-13.3%	-63.2%	-15.1%
Cn1c(CNc2ccc(Br)cc2)nc2ccccc21	9.2%	9.0%	-23.5%	-1.0%	?	8.0%
CC(OC(=O)CN1C(=O)c2ccccc2C1=O)C(=O)NC1CCCCC1 (configuration not stated)	12.7%	10.0%	-0.4%	-3.0%	-2.8%	-3.0%
O=C(Nc1ccc2c(c1)OCO2)c1cccc(F)c1	3.3%	-1.7%	4.7%	9.0%	11.2µM*	-3.4%
Cc1ccc(-c2cc(N)n(-c3ccc(F)cc3)n2)cc1	3.9%	6.6%	-3.7%	-20.0%	5.01µM*	-19.8%
Cc1ccc(Nc2ncnc(-n3cccc3)n2)cc1Cl	6.2%	12.0%	0.7%	-2.8%	6.31µM*	16.9%
CCOc1c(O)ccc(/C=C2\SC(=S)NC2=O)c1[N+](=O)[O-]	2.1%	-1.4%	56.2µM*	-21.1%	11.2µM*	-34.6%
COC(=O)c1cc(Cl)c(NC(=O)c2ccc(C(C)(C)C)cc2)cc1OC	0.0%	-5.2%	-5.2%	0.9%	3.55µM*	-34.3%
CNC(=S)N/N=C/c1ccc(N(C)C)cc1	9.4%	1.5%	-2.6%	-28.1%	?	-11.5%
CCC(=O)c1ccc(OCC(O)Cn2nc(C)cc2C)cc1 (configuration not stated)	8.7%	4.1%	0.4%	-15.7%	0.1%	-2.2%
O=c1[nH]c(-c2ccccn2)nc(C(F)(F)F)c1Br	4.1%	3.9%	0.5%	-1.9%	-60.4%	2.3%
CCC1(C)Cc2c(sc3nc(SC)nc(NCCN(C)C)c23)CO1 (configuration not stated)	0.7%	-5.9%	1.6%	-2.9%	5.4%[1.84 µM]	23.3%
N#Cc1cc2c(nc1SCC1COc3ccccc3O1)CCC2 (configuration not stated)	11.5%	6.2%	-2.4%	0.0%	8.91µM*	2.0%
CCOc1ccc2c(c1)C(=O)c1cc(OCC(=O)O)ccc1-2	-3.8%	-5.9%	?	8.0%	0.0%	-4.5%[56.9 µM]
COc1cc(OC)cc(-c2c(-c3cccs3)c3cc(-c4ccc(N(C)C)nc4)ccc3n2C)c1	2.8%	-9.1%	9.2%	13.4%	0.0%	-16.9%
Cc1cc(C)n(-c2nc3c(c(=O)[nH]c(=O)n3C)n2CC(O)c2ccccc2)n1 (configuration not stated)	4.2%	-4.9%	7.1%	12.5%	-2.7%	-16.5%
COC(=O)c1ccc(CC(=O)c2nc3ccccc3s2)cc1	9.9%	-6.5%	2.2%	-0.9%	44.7%	-20.2%
COc1ccc(C(=O)CC(=O)c2ccccc2O)cc1OC	20.0%	22.7%	-1.1%	1.6%	12.6µM*	5.8%
Cc1n[nH]c(=O)n1-c1ccc(OCc2ccccc2)cc1	3.2%	4.9%	0.4%	-0.5%	5.62µM*	0.9%
O=C(CC(C(=O)O)C1CCCO1)Nc1cccc(C(F)(F)F)c1 (configuration not stated)	9.6%	0.4%	1.4%	-14.6%	2.4%	-9.4%
